In PubChem BioAssay (NCI):
Several values for one entry are separate records, joined by “and”; a condition that tells them apart may be missing. Equal values may be shown once. Compounds without any hit were thinned out: in the full panel of roughly 83,000, 20% have a hit.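 Note: values are percent growth. 100 is the growth of untreated cells, values between 100 and 0 indicate rising inhibition; between -100 and 0 indicates cell death.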 Activity calls are given as the source filed them. The calls were made as follows: active = growth percent below 10; inactive = the rest.

Assays:
Test in all cases: NCI-60 one-dose screen, 48 h (100 = growth as untreated, 0 = no growth, -100 = all killed)
Conditions in all cases: 10 µM unless noted
[1] = tested on: SR leukemia
[2] = tested on: RPMI-8226 leukemia
[3] = tested on: OVCAR-8 ovarian
[4] = tested on: OVCAR-5 ovarian
[5] = tested on: OVCAR-4 ovarian
[6] = tested on: SK-OV-3 ovarian
[7] = tested on: IGROV1 ovarian
[8] = tested on: OVCAR-3 ovarian
[9] = tested on: HS 578T breast
[10] = tested on: NCI/ADR-RES ovarian
[11] = tested on: T-47D breast
[12] = tested on: BT-549 breast
[13] = tested on: MDA-MB-435 melanoma
[14] = tested on: SW-620 colon
[15] = tested on: MCF7 breast
[16] = tested on: HCT-116 colon
[17] = tested on: HCC-2998 colon
[18] = tested on: KM12 colon
[19] = tested on: MDA-MB-468 breast

Measured: growth

COC(=O)c1c(C(=O)OC)c2c3ccccc3c3ccccc3n2c1C(=O)C(C)(C)C
inactive: [2] 47.2% | [3] 90.5% | [4] 97.9% | [5] 57.6% | [6] 122% | [7] 96.3% | [8] 112% | [9] 69.4% | [10] 83.3% | [11] 46.4% | [12] 62.5% | [13] 83.2% | [14] 100% | [15] 73% | [16] 59% | [17] 85.6% | [18] 62.5%
active: [1] -17.3%

COc1cc(C=O)ccc1Oc1nc(Nc2ccc(F)cc2)nc(N(C)C)n1
70.9% (inactive) and 6.2% (active): [1]
inactive: [2] 60% and 67% | [3] 85.3% and 56.7% | [4] 100% and 105% | [5] 56.4% and 47.8% | [6] 87.6% and 122% | [7] 96.7% and 49.3% | [8] 62.1% and 78.7% | [9] 85.5% and 41.5% | [10] 81.7% and 54.3% | [11] 33.3% and 66.1% | [12] 77.3% and 16.5% | [13] 71.1% and 88.1% | [14] 94.4% and 50.4% | [15] 53.2% and 45.4% | [16] 64.9% and 20.3% | [17] 108% and 75.6% | [18] 99.3% and 68.5%

O=C(Nc1ccc(F)cc1)Nc1nc2ccc([N+](=O)[O-])cc2s1
active: [2] -23.5% | [6] -5.21% | [9] -8.39% | [10] 6.37% | [11] -18.1% | [12] -53.2% | [13] 0.0184% | [14] 7.92% | [15] 1.6% | [16] 1.02% | [18] 9.04%
inactive: [1] 12.9% | [3] 11.4% | [4] 24% | [5] 16.4% | [7] 27.1% | [8] 22.6% | [17] 11.8%

COc1ccc(N=Nc2c(N)nn3c(-c4cc5cc(Br)ccc5oc4=O)ccnc23)cc1
inactive: [1] 28% | [2] 48.5% | [3] 19.5% | [4] 33.4% | [5] 32.2% | [6] 17.4% | [8] 25.3% | [9] 35.4% | [10] 15.5% | [11] 10.8% | [13] 54.2% | [14] 56.1% | [15] 26.4% | [16] 23.8% | [17] 20.2% | [18] 36.1%
active: [7] 6.35% | [12] -2.5%

COc1cc(-c2ccc3ncnc(N4CCc5ccc(Cl)cc54)c3c2)cnc1Cl
inactive: [1] 12.3% | [3] 37.1% | [4] 34.7% | [5] 33.3% | [6] 17.4% | [8] 29.2% | [9] 23.5% | [10] 26.6% | [13] 32.8% | [14] 17.4% | [17] 28% | [18] 33.2%
active: [2] -4.08% | [7] -44.4% | [11] 8.82% | [12] 5.89% | [15] 3.58% | [16] 8.7% | [19] -16.8%

N#Cc1cc(-c2ccnc(Nc3ccc(N4CCN(C5COC5)CC4)cc3)n2)ccc1N1CCCC1
inactive: [1] 23% | [2] 36.6% | [3] 79.5% | [4] 93.5% | [5] 43.9% | [6] 52.8% | [7] 55.3% | [8] 94.5% | [9] 21.6% | [10] 92.2% | [11] 91% | [12] 34.1% | [13] 66.9% | [14] 72.7% | [15] 85.8% | [16] 49% | [17] 75.4% | [18] 83.2%

C=CC(=O)N1CCN(c2ccc3nc4c(nc3c2C(F)(F)F)C(=O)c2ncccc2C4=O)CC1
inactive: [1] 33.2% | [6] 91.1% | [9] 75.8% | [10] 47.5% | [12] 10.1%
active: [2] -20.2% | [3] -9.34% | [4] 2.97% | [5] -96.4% | [7] -42.6% | [8] -15.3% | [11] -4.37% | [13] -71.1% | [14] 4.1% | [15] -66.8% | [16] -25.7% | [17] 5.17% | [18] 9.15%

O=C(CSc1nnc(-c2ccc(-c3nc4ccc(Cl)cc4[nH]3)cc2)o1)Nc1ccc(Cl)cc1
inactive: [4] 49.3% | [5] 19.1% | [6] 81.1% | [7] 51.2% | [9] 14.1% | [10] 11.4% | [11] 47.5% | [15] 19.1% | [17] 67% | [18] 18.8%
active: [1] 0.703% | [2] 8.59% | [3] -31.3% | [8] 5.34% | [12] -9.75% | [13] 8.45% | [14] 4.33% | [16] 5.5%

CC1=C(C(=O)Nc2ccccc2)C(c2ccc3ccccc3c2)n2c(nc3ccccc32)N1 (stereo unspecified)
inactive: [1] 38.4% | [2] 40.8% | [4] 97.9% | [6] 107% | [7] 67.4% | [9] 40.3% | [10] 41.4% | [11] 91.8% | [12] 92.9% | [13] 53.9% | [17] 52.3% | [18] 69.4%
active: [3] 6.23% | [5] -35.4% | [8] -21.9% | [14] 9.24% | [15] 9.9% | [16] -36.4%

COC(=O)c1cccc(Oc2ccc(NC(=O)Nc3cc(C(F)(F)F)ccc3F)cc2)c1
active: [9] 4.44%
inactive: [1] 26.9% | [2] 62.8% | [3] 40.3% | [4] 87.1% | [5] 55.4% | [6] 87.6% | [7] 56.7% | [8] 78.5% | [10] 73.9% | [11] 47% | [12] 64.7% | [13] 92.4% | [14] 89.7% | [15] 61.8% | [16] 60.7% | [17] 96.9% | [18] 75.3% | [19] 71.5%

COc1ccc(-c2cc(C(=O)OCc3ccc(Br)cc3)nn2-c2ccc(S(C)(=O)=O)cc2)cc1OC
inactive: [1] 62.8% | [2] 52.8% | [3] 87.3% | [4] 97.8% | [5] 73.3% | [6] 83.7% | [7] 95.6% | [8] 80.3% | [9] 65.4% | [10] 78.3% | [11] 48.4% | [12] 74% | [13] 89.8% | [14] 99.2% | [15] 72.1% | [16] 83.4% | [17] 95.8% | [18] 93.1%

O=C(N/N=C/c1c[nH]c2ccccc12)Nc1ccccc1Cl
inactive: [4] 23.1% | [5] 53.9% | [6] 15.4% | [7] 19.9% | [11] 44.9% | [14] 26.1%
active: [1] 5.61% | [2] 7.68% | [3] -7.94% | [8] -28.4% | [9] 8.49% | [10] -9.92% | [12] 1.24% | [13] 2.02% | [15] 1.71% | [16] -12.7% | [17] -22% | [18] -44.2%

CCCn1c(NC(=O)c2cccc(C(N)=O)c2)nc2ccc(CN3CCCCC3)cc21
inactive: [1] 31.4% | [2] 85.2% | [3] 107% | [4] 83.3% | [5] 98.5% | [6] 85.9% | [7] 72.4% | [8] 112% | [9] 111% | [10] 111% | [11] 107% | [13] 93.1% | [14] 109% | [15] 75.6% | [17] 107% | [18] 24%
active: [12] -48% | [16] 6.73%

COc1ccc2[nH]c(=O)c(CSc3ccccc3Nc3nccc(-c4ccc(C(F)(F)F)cc4)n3)cc2c1
inactive: [3] 32.4% | [4] 75.9% | [5] 39.2% | [6] 81.7% | [7] 59.8% | [8] 22.1% | [9] 42.5% | [10] 10.5% | [11] 11.3% | [13] 32.3% | [14] 17.5% | [17] 18.8% | [18] 29.2%
active: [1] -16.8% | [2] 4.65% | [12] -10.4% | [15] -17.5% | [16] -8.91%

NC1(c2ccc(-c3ccc4ncnc(NCc5ccccc5)c4c3)cn2)COC1
inactive: [1] 101% and 92.4% | [2] 117% and 110% | [3] 113% and 117% | [4] 102% and 103% | [5] 106% and 109% | [6] 143% and 109% | [7] 116% and 108% | [8] 106% and 74.8% | [9] 105% | [10] 104% and 107% | [11] 108% and 107% | [12] 109% and 106% | [13] 106% and 107% | [14] 114% and 106% | [15] 102% and 99.5% | [16] 109% and 116% | [17] 117% and 113% | [18] 101% and 88.5% | [19] 102% and 103%

COc1ccc(CCC2NCCc3c(Br)c4c(c(OC)c32)OCO4)cc1 (stereo unspecified)
active: [1] -6.62% | [7] 1.92% | [8] 1.09% | [9] 8.95% | [10] -13.9% | [12] -19% | [13] -64.5% | [14] 2.69% | [15] 3.82% | [16] 4.11% | [17] -23.2% | [18] 3.9%
inactive: [2] 11% | [3] 27.9% | [4] 11.6% | [5] 42.4% | [6] 28.8% | [11] 31.2%
